Screen size: about 2,400 compounds; about 1,700 (71%) were called active.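 Rule for the calls: active = choline transporter activity left, mean of duplicates at 10 µM, below buffer-only control mean minus 3 SD; inactive = the rest.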 The set was probably picked from earlier hits. Not all results are given here.

The target in this test is High affinity choline transporter 1 (Homo sapiens) (UniProt Q9GZV3). The test is described as follows: human choline transporter blockers – cell-based, membrane potential dye, duplicate, confirmation (AID 493221). The note with it: CHT-expressing cells, at 10 µM, LV-to-AA substituted CHT, HEK293 cells.
Chain of High affinity choline transporter 1 (Homo sapiens) (Q9GZV3 whole entry, looked up): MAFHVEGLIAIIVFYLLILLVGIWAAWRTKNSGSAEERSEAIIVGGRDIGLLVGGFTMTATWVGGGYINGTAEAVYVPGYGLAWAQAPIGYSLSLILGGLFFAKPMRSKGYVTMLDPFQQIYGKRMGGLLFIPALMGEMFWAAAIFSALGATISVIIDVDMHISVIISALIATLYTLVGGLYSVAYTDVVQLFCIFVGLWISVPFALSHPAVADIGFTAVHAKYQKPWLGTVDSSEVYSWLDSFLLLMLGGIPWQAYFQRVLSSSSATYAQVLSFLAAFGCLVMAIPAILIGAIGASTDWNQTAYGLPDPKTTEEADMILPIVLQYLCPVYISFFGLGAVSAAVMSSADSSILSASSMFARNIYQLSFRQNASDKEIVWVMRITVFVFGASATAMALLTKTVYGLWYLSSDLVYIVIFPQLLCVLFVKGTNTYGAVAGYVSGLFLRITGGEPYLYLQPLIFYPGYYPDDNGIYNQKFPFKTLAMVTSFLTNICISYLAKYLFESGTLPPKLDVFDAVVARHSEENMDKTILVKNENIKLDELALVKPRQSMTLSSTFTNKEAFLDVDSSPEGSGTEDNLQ
As to `CCCCCn1c(=O)[nH]c2cc(C(=O)NCCCN3CCCCC3C)ccc2c1=O` (centres undefined), the CHT activity remaining % of control (active compounds read low) was 35.4% (active).
For `O=C(OCC(=O)c1c[nH]c2ccccc12)c1cccc(O)c1` the value was 56% (active).
For `Cc1ccc2c(C)c(C(=O)N3CCC(N4CCC(C(=O)NC5CC5)CC4)CC3)oc2c1` the value was 61.6% (active); for `CC(Oc1ccc2ccccc2c1)C(=O)NNC(=S)NC(=O)c1ccco1` (centres undefined), 67% (active); for `Cc1cccc(C)c1NC(=O)c1ccc(CN2CCc3ccccc3C2)cc1`, 53.4% (active).
For `CCOc1ccccc1Nc1ccc2nonc2c1[N+](=O)[O-]` the value was 33.1% (active); for `COc1ccc(N2C(=O)CNC2=S)cc1`, “inactive”; for `COc1cc2ccccc2cc1C(=O)Nc1ccc(S(=O)(=O)Nc2cc(C)on2)cc1`, 49.4% (active).
In the case of `C/C(=N\N=C(N)N)c1ccc(Cl)cc1`, the CHT activity remaining % of control (active compounds read low) is 12.2% (active).
Under `COc1nc(OC)nc(N(C)CCO)n1` stands “inactive”.
In the case of `CC(NC(=O)c1ccc(N2CCNCC2)c([N+](=O)[O-])c1)C12CC3CC(CC(C3)C1)C2` (centres undefined), the CHT activity remaining % of control (active compounds read low) is 52.3% (active).
For `Cc1ccc2nc(Nc3ccccc3)cc(C)c2c1` the value was 49.7% (active); for `COc1ccc(S(=O)(=O)N2CCN(C(=O)NC3CCCCC3)CC2)cc1`, “inactive”; for `FC(F)(F)c1cccc(NC(=S)Nc2cccc(Cl)c2)c1`, “inactive”.
For the compound `Cc1[nH]c2ccccc2c1C(=O)CN1CCCC(C)C1` (centres undefined), the CHT activity remaining % of control (active compounds read low) is 60.9% (active).
Under `CCC(C(=O)N1CCOCC1)n1c(C(=O)OC)cc2occc21` (centres undefined) stands 55% (active).
Under `CN(CCC#N)c1ncnc2scc(-c3ccccc3)c12` stands 50.5% (active).
Under `CC(C)(C)NC(=O)NC(=O)CN1CCC(Cc2ccccc2)CC1` stands 43.5% (active).
Regarding `CC1CCN(CCCNC(=O)CN2C(=O)CSc3ccc(S(=O)(=O)N4CCCCC4)cc32)CC1`, the CHT activity remaining % of control (active compounds read low) is 53.6% (active).
As to `O=C(CCCN1C(=O)CSc2ncccc21)N1CCN(c2cccc(C(F)(F)F)c2)CC1`, the CHT activity remaining % of control (active compounds read low) is 42.1% (active).
Regarding `C/C(=N/NC(=O)c1cc(Cl)ccc1O)C12CC3CC(CC(C3)C1)C2`, the CHT activity remaining % of control (active compounds read low) was 46.3% (active).
With `CC1(C)SC2C(NC(=O)COc3ccccc3)C(=O)N2C1C(=O)O` (centres undefined), the CHT activity remaining % of control (active compounds read low) result was “inactive”.
Under `CCOC(=O)N1CCN(C(=O)C2CCN(c3ncnc4c3sc3cccc(F)c34)CC2)CC1` stands 68.8% (active).
Under `CC(=O)OCCOCn1cnn2c(=O)c(Br)c(C)nc12` stands 37.2% (active); under `O=C(O)c1ccc(/C=C2\SC(=S)N(NC(=O)c3ccc(Br)cc3)C2=O)cc1`, 41.7% (active); under `COc1ccc(C(CNC(=O)c2cccc(NS(=O)(=O)c3ccc(C)c(F)c3)c2)N2CCCC2)cc1` (centres undefined), 38.4% (active).
For `Cc1ccc(NNC(=O)c2cccs2)cc1Cl` the value was 64.8% (active).
Take `Cc1cc(NS(=O)(=O)c2ccc(NC(=O)C(C)Oc3cccc(C)c3C)cc2)nc(C)n1` (centres undefined): the CHT activity remaining % of control (active compounds read low) was 13.3% (active).
With `O=C1c2cccc3cccc(c23)C(=O)N1CCCCCc1n[nH]c(=S)o1`, the CHT activity remaining % of control (active compounds read low) result was “inactive”.
Under `COc1ccc(OCC(=O)OCCN(C)C)cc1` stands 11.5% (active); under `CCC(=O)Nc1nnc(S(=O)(=O)N(CC(C)C)c2ccccc2)s1`, “inactive”.
For `CCOc1ccc(/C=C2\SC(=S)N(NC(=O)c3ccncc3)C2=O)cc1OC` the value was 69.4% (active); for `CCc1nc(C)cn1S(=O)(=O)c1cc([N+](=O)[O-])ccc1Cl`, “inactive”; for `CCOC(=O)C1(CCOC)CCN(Cc2ccc(C(=O)OC)cc2)CC1`, 71% (active).
Under `Cc1ccccc1-n1c(C)cc(/C=N/NC(=O)c2ccc(CN3CCOCC3)cc2)c1C` stands 69.4% (active).
As to `CCS(=O)(=O)C1=NSC2=NC(=O)/C(=C\c3ccc(OS(=O)(=O)c4ccccc4)cc3)C(=N)N21`, the CHT activity remaining % of control (active compounds read low) was 53.4% (active).
Under `Cc1cccc(-c2nc3ccc(C(=O)NCCN4CCN(C)CC4)cc3nc2-c2cccc(C)c2)c1` stands 40% (active); under `Cc1ccccc1-n1nnc2c(=O)oc3ccccc3c21`, “inactive”.
For `CC(=O)c1ccc(Oc2cc(C)nc(-n3nc(C)cc3C)n2)cc1` the value was “inactive”.
Turning to `CCOCCCN(C)C1CCN(C(=O)c2oc3ccccc3c2NC(=O)COc2cccc(C)c2)CC1`, the CHT activity remaining % of control (active compounds read low) is 44.8% (active).
For `CC1CN(S(=O)(=O)c2ccc(C(=O)NN3CCN(C)CC3)cc2)CC(C)O1` (centres undefined) the value was “inactive”.
Under `O=C(O/N=C(/c1ccccc1)c1ccncc1)c1ccccc1[N+](=O)[O-]` stands 60.1% (active); under `COc1ccc(C(=O)NC(C)c2nccs2)cc1OC1CCN(C(C)C)CC1` (centres undefined), 22.1% (active); under `OC1CN=C2Sc3ccccc3N2C1` (centres undefined), 46.2% (active).
Turning to `O=C1/C(=C/c2ccc(F)cc2)SC(=S)N1NS(=O)(=O)c1ccccc1`, the CHT activity remaining % of control (active compounds read low) is 71.2% (active).
For `COc1ccc2c(c1)OC(O)(C(F)(F)C(F)F)CC2=O` (centres undefined) the value was 25.8% (active); for `Cc1ccc(C(=O)NC2CCCC(C)C2C)cc1S(=O)(=O)N1CCCCC1` (centres undefined), 43.5% (active); for `COc1ccc(-n2nnnc2CNC(=O)c2ccc3ccccc3c2)cc1`, 56.6% (active).
For `O=C(Cn1ncc2c3ccccc3n(Cc3ccccc3)c2c1=O)NCCCN1CCOCC1` the value was 32.8% (active); for `COC(=O)CN1C(C)=Nc2ccc(Br)cc2C1c1ccccc1` (centres undefined), “inactive”; for `O=C(c1c(F)cccc1Cl)N1CCN(S(=O)(=O)c2ccc3c(c2)OCCCO3)CC1`, “inactive”.
For `Cc1cccnc1NC(=O)c1cccc(S(=O)(=O)N2CCN(c3ccc(F)cc3)CC2)c1` the value was 56.9% (active).
`COc1ccc(C(=O)NC(=S)NNC(=O)CCc2ccccc2)cc1`: the CHT activity remaining % of control (active compounds read low) was 66.3% (active).
For `O=C(NCCCn1ccnc1)C(=O)c1cn(CC(=O)N2CCCCCC2)c2ccccc12` the value was 59.8% (active); for `O=C(Cn1nc(C(F)(F)F)c2c1CCC2)NCc1ccc(F)cc1`, 63.8% (active); for `CC(C)(C)c1ccc(C(=O)CSc2ncn[nH]2)cc1`, 42.8% (active).
Under `CCCCOc1ccc(Cl)cc1CSc1nncn1N` stands “inactive”; under `CCN(CC)Cc1c(C(=O)N/N=C/c2cccc(OCc3ccc(F)cc3)c2)nnn1-c1nonc1N`, “inactive”.
Under `COc1ccc(C(=O)NC(Cc2ccc(OC(=O)c3ccc(OC)cc3)cc2)C(=O)O)cc1` (centres undefined) stands 18.8% (active); under `COCCNc1nc(-n2nc(C)cc2C)nc2sc3c(c12)CCCC3`, 71.2% (active).
For the compound `COc1ccc(/C=C2/SC(=O)N(CCCCCC(=O)Nc3ccccc3C(=O)O)C2=S)cc1`, the CHT activity remaining % of control (active compounds read low) is 29.7% (active).
Under `CC(C)(C)C(=O)/C(C#N)=C/c1ccc(O)cc1` stands 68.6% (active); under `O=C(c1cccs1)C1C(c2ccc(Br)cc2)NC(=S)NC1(O)C(F)(F)F` (centres undefined), 54.2% (active); under `Cc1ccc(C(=O)N/C(=C/C=C/c2ccccc2)C(=O)NCc2ccco2)cc1`, 47.3% (active).
For `CCCCn1c(SCC(=O)NCC2CCCO2)nc2ccc(N3CCOCC3)cc2c1=O` (centres undefined) the value was “inactive”.
For `O=C(/C=C/c1cn(-c2ccccc2)nc1-c1ccc2c(c1)OCCO2)NCCCN1CCOCC1` the value was 26.1% (active).
As to `Oc1c(Cl)cc(Cl)c(Cl)c1Cc1c(O)c(Cl)cc(Cl)c1Cl`, the CHT activity remaining % of control (active compounds read low) is 10.1% (active).
For `Cc1c(C(=O)OC(C)C)sc(NC(=O)c2cccnc2)c1C#N` the value was 61.9% (active); for `CC(=O)Nc1nc2c(s1)C(=O)NCC(C)(C)C2`, “inactive”; for `CCN(CC)CCC(c1ccc2c(c1)OCO2)c1c(OC)cc(OC)c2c(-c3ccccc3)cc(=O)oc12` (centres undefined), 70.5% (active).
For `CN(Cc1ccccc1)CC(O)COc1ccc(CNCc2cc3ccccc3s2)cc1` (centres undefined) the value was 53.6% (active).
For `C/C(=N\NC(N)=S)c1cccnc1` the value was “inactive”; for `CCCn1c2ccccc2c2cnn(CC(=O)NCCCN3CCCCC3CC)c(=O)c21` (centres undefined), 36.8% (active); for `O=C(O)c1ccc(N/N=C/c2cn(-c3ccccc3)nc2-c2cccs2)cc1`, 65.1% (active).
`CCCCCn1c(=O)c(C(=O)OCC)c(Cl)c2ccccc21`: the CHT activity remaining % of control (active compounds read low) is 45.3% (active).
As for `Cc1ccc(CS(=O)(=O)c2ncc(Cl)c(C(=O)Nc3nnc(C)s3)n2)cc1`, the CHT activity remaining % of control (active compounds read low) was 25.2% (active).
Under `Cc1cc(OC(C)C(=O)Nc2ccc(S(=O)(=O)Nc3onc(C)c3C)cc2)cc(C)c1Cl` (centres undefined) stands 57.7% (active); under `CC1CCCC(NC(=O)c2cccc(N3CCCC3=O)c2)C1C` (centres undefined), 45.1% (active); under `O=S(=O)(Nc1ccc(Cl)cn1)c1cnc(Cl)c(Br)c1`, “inactive”.
Under `O=[N+]([O-])c1ccccc1Nc1ccc(O)cc1` stands 42.1% (active); under `CCN(CC(=O)NCc1ccc(Cl)cc1)C(=O)CSc1ccccc1`, “inactive”.
For `Cc1oc2cc([N+](=O)[O-])c(O)c([N+](=O)[O-])c2c1C(=O)c1ccc(Br)cc1` the value was “inactive”; for `CCc1ccccc1N1CN(Cc2ccco2)CNC1=S`, “inactive”; for `O=C(Nc1ccn(Cc2ccccc2)n1)c1n[nH]c([N+](=O)[O-])c1Cl`, 48.6% (active).
On to `C/C(=N\Nc1nc2ccccc2[nH]1)c1cccs1`, for which the CHT activity remaining % of control (active compounds read low) was 19.1% (active).
Consider `COc1ccc(NC(=O)c2sc(N)nc2-c2ccccc2)cc1`, for which the CHT activity remaining % of control (active compounds read low) is 53.4% (active).
Under `COc1ccc(Cn2c(=O)sc3ccccc32)cc1OC` stands 63.4% (active).
As to `CCc1ccc2c(c1)C1(NN=C(c3ccccc3)S1)C(=O)N2` (centres undefined), the CHT activity remaining % of control (active compounds read low) is 54.3% (active).
As for `Cc1ccc(SC(CC(=O)c2ccc(C(C)(C)C)cc2)C(=O)O)cc1` (centres undefined), the CHT activity remaining % of control (active compounds read low) was 42% (active).
As to `CCNC(=O)CC1C(=O)N(c2ccc(F)cc2)C(=O)N1CCc1sccc1C` (centres undefined), the CHT activity remaining % of control (active compounds read low) result was “inactive”.
For `CNCC(O)c1ccc(O)c(O)c1` (centres undefined) the value was 33.7% (active).
Under `N#Cc1ccc(C(=O)Nc2cccc3cccnc23)c(F)c1` stands “inactive”.
Under `Nc1cc(N2CCCCCC2)c2nonc2c1[N+](=O)[O-]` stands 68.5% (active); under `CCOC(=O)N1CCN(C(=O)c2ccc(CN(c3ccc(C)c(C)c3)S(C)(=O)=O)cc2)CC1`, “inactive”; under `CCN(Cc1ccccc1)S(=O)(=O)c1cc(C(=O)O)ccc1OC`, 58.7% (active).
With `C=CCn1c(SCc2ccc(C(=O)NCCO)cc2)nc2ccccc2c1=O`, the CHT activity remaining % of control (active compounds read low) entry is “inactive”.
Under `Cn1c2ccccc2c(=O)c2c(O)cccc21` stands 65.5% (active); under `CC1CCN(C(=O)CN(c2ccc(Oc3ccccc3)cc2)S(C)(=O)=O)CC1`, “inactive”; under `Cc1cccc(N(C)C(=O)CN2C(=O)COc3ccc(S(=O)(=O)N4CCCCCC4)cc32)c1`, 56.8% (active).

The values above are taken from PubChem BioAssay AID493221 (Johns Hopkins Ion Channel Center, 2011).
